In the library only some 27% were active in any assay of this set; here they are far more common.
CYP2C9 inh – blocks human cytochrome P450 2C9. CYP2C9 Supersomes, luciferin-H conversion, luminescence. P11712. inhibition, % at 5 µM. 96,000 tested, 20% active;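 active = blocking of liver enzyme CYP2C9 beyond about 50% at 5 µM, limit read from the data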
sEH inh – blocks human soluble epoxide hydrolase activity; recombinant human sEH enzymatic activity assay; 91,000 tested, 0.34% active; inhibition, % at 2 µM; AID 707; in the data active = inhibition above about 80%
Target sequence (P34913 whole entry, looked up): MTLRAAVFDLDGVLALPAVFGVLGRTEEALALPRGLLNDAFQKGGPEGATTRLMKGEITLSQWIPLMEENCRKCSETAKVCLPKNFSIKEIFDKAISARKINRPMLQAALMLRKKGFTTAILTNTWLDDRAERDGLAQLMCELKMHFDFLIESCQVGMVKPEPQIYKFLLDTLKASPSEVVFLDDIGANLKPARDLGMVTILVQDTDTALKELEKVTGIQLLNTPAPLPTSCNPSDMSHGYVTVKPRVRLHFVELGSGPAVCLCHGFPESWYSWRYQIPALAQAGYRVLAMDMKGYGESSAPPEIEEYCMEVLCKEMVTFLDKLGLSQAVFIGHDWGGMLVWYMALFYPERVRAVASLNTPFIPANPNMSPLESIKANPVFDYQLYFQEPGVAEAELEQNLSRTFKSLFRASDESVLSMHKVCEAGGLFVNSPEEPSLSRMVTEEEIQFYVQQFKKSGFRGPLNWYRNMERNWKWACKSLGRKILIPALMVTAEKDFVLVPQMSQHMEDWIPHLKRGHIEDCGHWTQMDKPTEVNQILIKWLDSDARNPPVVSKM
CYP2C19 activ – increases human CYP2C19 enzyme activity; P33261; recombinant CYP2C19, luciferin-H EGE luminescence; hits give high values; 0 = fully inhibited enzyme, 1 = untreated enzyme; activation factor at 5 µM; 96,000 tested, under 10 active;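 active = activation factor of at least 2 at 5 µM in the primary screen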;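 note: 0 = wells with 2.5 mM tranylcypromine and 1 = vehicle-only wells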
CYP2C9 act – increases human cytochrome P450 2C9 activity | activation factor at 5 µM | 96,000 tested, 1.4% active | recombinant CYP2C9, luciferin-H conversion, luminescence; hits give high values; factor 1 = untreated enzyme, 0 = blocked;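 active = activation factor of 2 or more for CYP2C9 at a 5 µM dose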;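 note: 0 = sulfaphenazole-blocked wells and 1 = vehicle-only wells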
CYP2C19 inhib – inhibitors of human CYP2C19 | P33261 | CYP2C19 Supersomes, luciferin-H EGE luminescence, 30 min | AID 778 | inhibition, % at 5 µM | 96,000 tested, 21% active;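 active = CYP2C19 inhibition above a set limit at 5 µM in the primary screen, cut at about 50% in these data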;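 note: plate controls were negative control wells for no effect and 2.5 mM tranylcypromine positive control for full effect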
sEH activator – soluble epoxide hydrolase (human) activation. P34913. purified human sEH enzymatic activity, activator screen. activation, % at 2 µM. 91,000 tested, 0.04% active; in the data active = activation above about 37%
Numbers without * were called inactive.

For COc1ccc(C(CC(=O)N2CCC3(CC2)OCCO3)NS(=O)(=O)c2ccc(C)cc2)cc1 (stereo not given) the results were CYP2C9 inh -37, sEH inh 2, CYP2C19 activ 0.9, CYP2C9 act 1.4, CYP2C19 inhib 10 and sEH activator -2.
For CC1CN(c2ccc([N+](=O)[O-])c3cccnc23)CC(C)N1 (stereo not given) the results were CYP2C9 inh -12, sEH inh 2, CYP2C19 activ 1.2, CYP2C9 act 1.1, CYP2C19 inhib -16 and sEH activator 1.
CCCCn1c(O)c(C(CC)=NCc2cc(OC)cc(OC)c2)c(=O)[nH]c1=O was read as CYP2C9 inh 94*, sEH inh 4, CYP2C19 activ 0.1, CYP2C9 act 0.1, CYP2C19 inhib 87* and sEH activator -3.
`Cc1ccc(-c2nc(N(C)C3CCN(C)CC3)c3ccccc3n2)cc1` gave CYP2C9 inh -13, sEH inh 7, CYP2C19 activ 0.9, CYP2C9 act 1.1, CYP2C19 inhib 5 and sEH activator -11.
For CSc1ncc(Cl)c(C(=O)O)n1 (tested in a mixture with another compound) the results were CYP2C9 inh -26, sEH inh -4, CYP2C19 activ 1.3, CYP2C9 act 1.3, CYP2C19 inhib -30 and sEH activator 8.
For Cc1ccc2c(c1)N(CCC(=O)N1CCC3(CC1)OCCO3)C(=O)C(C)O2 (stereo not given) the results were CYP2C9 inh -30, sEH inh -4, CYP2C19 activ 0.1, CYP2C9 act 1.3, CYP2C19 inhib 89* and sEH activator 5.
Screening CCN(CC)CCCN=C(C)c1c(O)n(C2CCCCC2)c(=O)[nH]c1=O returned CYP2C9 inh 15, sEH inh 8, CYP2C19 activ 0.5, CYP2C9 act 0.9, CYP2C19 inhib 50 and sEH activator -6.
`COC(=O)C(O)(c1ccc(N(C)S(=O)(=O)c2ccccc2)cc1)C(F)(F)F` (stereo not given) gave CYP2C9 inh 88*, CYP2C19 activ 0.1, CYP2C9 act 0.1 and CYP2C19 inhib 92*.
Cc1ccc(-n2c(O)c(C=NC3CCCCC3N)c(=O)[nH]c2=O)cc1C (stereo not given) was read as CYP2C9 inh 2, sEH inh -6, CYP2C19 activ 1, CYP2C9 act 1, CYP2C19 inhib -3 and sEH activator 5.
Screening COc1ccc(CCn2c(O)c(C=NCCCN(C)C)c(=O)[nH]c2=O)cc1OC returned CYP2C9 inh 22, sEH inh 3, CYP2C19 activ 1, CYP2C9 act 0.8, CYP2C19 inhib 1 and sEH activator -1.
`CC1(C)C(c2ccccc2)=NC(c2cccnc2)N1O` (stereo not given) gave CYP2C9 inh -5, sEH inh -6, CYP2C19 activ 0.7, CYP2C9 act 1.1, CYP2C19 inhib 29 and sEH activator 6.
Cc1ccc(S(=O)(=O)N2CC3CC(C2)c2cccc(=O)n2C3)cc1 (stereo not given) was read as CYP2C9 inh 2, sEH inh 5, CYP2C19 activ 1, CYP2C9 act 1, CYP2C19 inhib -2 and sEH activator -6.
For CCCCn1c(O)c(C(C)=NCCN2CCCCC2)c(=O)[nH]c1=O the results were CYP2C9 inh 4, sEH inh -17, CYP2C19 activ 1, CYP2C9 act 1, CYP2C19 inhib 3 and sEH activator 19.
Screening C=COCCn1c(C)c(C(=O)OCC)c2cc(O)ccc21 returned CYP2C9 inh 71*, sEH inh 5, CYP2C19 activ 0.1, CYP2C9 act 0.3, CYP2C19 inhib 85* and sEH activator -4.
Screening CC(=NCCN1CCCCC1)c1c(O)n(Cc2ccccc2)c(=O)[nH]c1=O returned CYP2C9 inh -10, sEH inh -7, CYP2C19 activ 1.2, CYP2C9 act 1.1, CYP2C19 inhib -19 and sEH activator 4.
CC(O)(CS(=O)(=O)c1ccccc1)C(=O)Nc1ccc(C(F)(F)F)cc1 (stereo not given) was read as CYP2C9 inh 9, sEH inh -13, CYP2C19 activ 0.4, CYP2C9 act 0.9, CYP2C19 inhib 65* and sEH activator 15.
`Clc1ccc(-c2nc3ccc(Cl)cn3c2CN2CCOCC2)cc1` gave CYP2C9 inh 64*, sEH inh -22, CYP2C19 activ 0.2, CYP2C9 act 0.4, CYP2C19 inhib 77* and sEH activator 20.
`Clc1cccc(CN2CCCCC2c2cccnc2)c1` (stereo not given) gave CYP2C9 inh 54*, CYP2C19 activ 0.1, CYP2C9 act 0.5 and CYP2C19 inhib 95*.
For O=C(CCN1C(=O)COc2ccccc21)N1CCC2(CC1)OCCO2 the results were CYP2C9 inh -12, sEH inh -10, CYP2C19 activ 0.1, CYP2C9 act 1.1, CYP2C19 inhib 87* and sEH activator 10.
For CC(C(=O)c1c[nH]c2ccccc12)N1CCc2ccccc2C1 (stereo not given) the results were CYP2C9 inh 76*, sEH inh 5, CYP2C19 activ 0.5, CYP2C9 act 0.2, CYP2C19 inhib 45 and sEH activator -5.
Screening Cc1nc2cc(C(F)(F)F)ccc2n1C1CCN(Cc2nnnn2Cc2cccs2)CC1 returned CYP2C9 inh 79*, CYP2C19 activ 0.8, CYP2C9 act 0.2 and CYP2C19 inhib 24.
For Cc1cc(OCC(=O)O)c2c3c(c(=O)oc2c1)CCCC3 the results were CYP2C9 inh 9, sEH inh -3, CYP2C19 activ 1, CYP2C9 act 0.9, CYP2C19 inhib 1 and sEH activator 8.
Screening O=c1[nH]c(=O)n(C2CCCCC2)c(O)c1C=NCCCn1ccnc1 returned CYP2C9 inh 50*, CYP2C19 activ 0.4, CYP2C9 act 0.5 and CYP2C19 inhib 61*.
Cc1cc(NC(=O)COC(=O)c2c(C)nn(Cc3ccccc3)c2C)no1 was read as CYP2C9 inh 65*, sEH inh 17, CYP2C19 activ 0.7, CYP2C9 act 0.3, CYP2C19 inhib 30 and sEH activator -18.
Screening Cc1cc(S(=O)(=O)NC(C)C)ccc1OCC(=O)N1CCN(Cc2ccc3c(c2)OCO3)CC1 returned CYP2C9 inh 59*, sEH inh -8, CYP2C19 activ 0.4, CYP2C9 act 0.4, CYP2C19 inhib 63* and sEH activator 9.
For CCOC(=O)c1c(-n2c(C)cc(/C=C3\C(=O)NC(=O)N(C)C3=O)c2C)sc2c1CCCC2 the results were CYP2C9 inh 71*, sEH inh 4, CYP2C19 activ 0.6, CYP2C9 act 0.3, CYP2C19 inhib 43 and sEH activator -3.
Screening O=C(Cn1cnc2sc3c(c2c1=O)CCCC3)NCCC(=O)N1CCC2(CC1)OCCO2 returned sEH inh 3 and sEH activator -3.
Screening COc1cc(/C=C2\C(=O)NC(=O)N(c3ccccc3)C2=O)cc(OC)c1O returned CYP2C9 inh -32, sEH inh 0, CYP2C19 activ 1.1, CYP2C9 act 1.3, CYP2C19 inhib -8 and sEH activator 1.
